This is a sample that favours compounds with a hit; in the whole collection about 4.8% have one here.
AI-2 QS modul: Vibrio harveyi AI-2 quorum sensing modulators, primary screen, JMH597 strain, luminescence/OD600 ratio; hit rate 0.4% among 300,000; AID 2094, 2009; Vibrio harveyi JMH597 AI-2 luminescence/OD600 ratio, 9 h; active compounds read low; strain lacks LuxN and CqsS sensors; 0 = neutral-control median; activity change, % at 7.5 µM; in the data active = activity change below about -75%, passing the limit was not always enough;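 note: luminescence divided by OD600 gain over 9 h not by final OD600 alone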
SUMO Mot1 rescue: yeast Mot1-301 growth rescue at high temperature, primary screen, SUMOylation pathway inhibitor project, S. cerevisiae, ATP luminescence, 38.5C. growth rescue, % at 18.8 µM. S. cerevisiae Mot1-301 growth rescue; percent above DMSO median, 100 means doubled. hit rate 1% among 320,000;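 active = every valid replicate shows activation above 250% relative to neutral control wells; inactive = the rest, any valid replicate at or below 250%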;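 note: OY570 slx delta 5 strain wells were the positive control but not used for scaling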
HIF activator: HIF pathway transcriptional activators, primary screen, cell-based, U2OS HRE-luciferase, luminescence | activation, % at 7.5 µM (by protocol) | U2OS HRE-luciferase reporter; normalized: DMSO 0%, desferrioxamine 100% | AID 1910, 2009 | hit rate 0.32% among 300,000;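 active = mean activation of at least 10% of the iron chelator positive control signal, with at least half of replicates also reaching 10%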
ALR H2O2 inh: inhibitors of human ALR sulfhydryl oxidase, primary screen, biochemical, H2O2 detection, HRP-luminol luminescence, single point; FAD-linked sulfhydryl oxidase ALR (Homo sapiens), P55789; purified ALR, DTT oxidation; inhibition, % (test concentration not listed); hit rate 3.8% among 290,000;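 active = mean replicate inhibition above about 79%, with every replicate also reaching it, limit read from the data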
Target sequence (P55789 whole entry, looked up): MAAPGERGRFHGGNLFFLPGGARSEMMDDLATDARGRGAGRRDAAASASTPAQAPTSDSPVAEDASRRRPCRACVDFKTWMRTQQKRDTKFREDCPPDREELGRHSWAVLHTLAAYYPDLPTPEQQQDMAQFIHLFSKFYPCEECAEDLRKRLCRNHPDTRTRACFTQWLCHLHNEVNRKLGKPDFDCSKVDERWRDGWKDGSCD
* = called active by the depositor; ? = inconclusive; . = no result shown; + = active, no number; ! = not active in a repeat.

SMILES	AI-2 QS modul	SUMO Mot1 rescue	HIF activator	ALR H2O2 inh
Cc1ccc(C(=O)Nc2nc(-c3ccccn3)cs2)s1	.	28	.	87*
Cc1ccc(Sc2ccc(S(=O)(=O)Nc3ccc(CC(=O)O)cc3)cc2)cc1C	.	-11	.	-2
COc1ccc(/C=C/c2cc(=O)c3cc(Cl)ccc3o2)cc1	28	18	0	97*
CCn1c(SCCC(=O)O)nnc1-c1cccnc1	20	0	0	-23
O=c1c2sccc2nc(SCc2cc(=O)n3cc(Cl)ccc3n2)n1Cc1ccccn1	17	-6	2	88*
CC(=O)c1cccc(NC(=O)COc2ccc3oc(=O)cc(C)c3c2)c1	26	-26	0	-24
C[C@H]1CN=C(N(C)C)N1CC1CCCCC1	.	-29	.	.
CN(Cc1ccco1)C(=O)CCc1nc2sc3c(c2c(=O)[nH]1)CCCC3	23	-12	0	9
O=c1[nH]c(C(F)(F)F)nc2ccc3ccccc3c12	12	1	0	-2
Cc1cc(C)n(CCC(=O)N2CCCC(Nc3ccc(F)cc3)C2)n1 (stereo unspecified)	20	-2	0	98*
O=C(NCc1ccccc1F)c1ccc2c(c1)OCO2	-2	-3	0	-12
Cc1ncc(CO)c(/C=N/NC(=S)Nc2ccc(Cl)c(Cl)c2)c1O	-210*	-20	0	18
c1ccc(C2Oc3ccccc3C3CC(c4cccs4)=NN32)cc1 (stereo unspecified)	35	7	2	98*
Cn1c(SCC(=O)Nc2ccc(Br)cc2)nc(O)cc1=O	7	-8	0	99*
COc1ccc(C(OCC(O)CN2CCC(O)CC2)c2ccc(OC)cc2)cc1 (stereo unspecified)	6	-5	-1	-2
CNC(=O)N(O)C1N(/N=C/c2cc(Br)ccc2O)C(=S)SC1(C)C (stereo unspecified)	-3	27	-10	24
Cc1ccc(NC(=O)c2ccccc2)cc1	15	11	4	-18
CC(C)C(NC(=O)c1ccccc1)C(=O)OCC(=O)N1CCN(c2ccccc2)CC1 (stereo unspecified)	.	15	.	.
O=C(Nc1ncccc1O)c1ccc(S(=O)(=O)Nc2ccccc2)cc1	9	-11	72*	0
O=C1NC[C@H](c2ccccc2)N(CC2CCCCC2)C1=O	19	-12	-1	-20
CC1CC(C)CN(C(=O)CNS(=O)(=O)c2ccc(Br)s2)C1 (stereo unspecified)	11	3	0	.
Cc1ccc(NC(=O)CN(C)S(=O)(=O)c2cccc3cccnc23)cc1	22	66	.	95*
CCOc1cc(/C=N\Nc2nc(-c3ccc(C)cc3)c(NC(C)=O)s2)ccc1O	21	-3	0	6
O=C(Nc1ccccc1N1CCCC1)C1CCN(C(=O)c2ccc(F)cc2)CC1	16	-7	2	98*
O=S(=O)(NCCOc1ccccc1F)c1cccc(Br)c1	.	29	.	-4
SMILES	AI-2 QS modul	SUMO Mot1 rescue	HIF activator	ALR H2O2 inh
Cc1ccc(/C(O)=C/c2nc3ccccc3oc2=O)cc1	1	-1	0	-1
Cc1[nH]c2ccccc2c(=O)c1CN(C)Cc1ccccc1	2	331*	-1	-2
O=C(NC(=S)N1CCCc2ccccc21)c1ccccc1	?	210	0	99*
Cc1ccc(C)c(NC(=O)NNS(=O)(=O)c2ccc(C)c(C)c2)c1	7	1	-1	85*
CCOc1ccc(NC(=O)CCc2c(C)nn(-c3ccc(N4CCCCC4)nn3)c2C)cc1	6	-17	4	-4
CC(C)CN1C(=O)/C(=C/c2cccs2)NC1=S	7	30	-1	99*
COc1ccc(NC(=O)c2cc3ccccc3cc2OC)cc1	-1	-32	3	0
Cc1ccc(C2(C)NC(=O)N(CC(=O)Nc3ccc(N4CCOCC4)cc3N3CCOCC3)C2=O)cc1 (stereo unspecified)	.	-3	0	22
CCc1c(O)nc(SCC(=O)Nc2ccc(Br)cc2)n(-c2ccc(C)cc2)c1=O	19	-5	0	96*
O=C(NCCS(=O)(=O)N1CCN(c2ccccc2F)CC1)C1CC(=O)N(c2ccc(F)cc2)C1 (stereo unspecified)	14	10	456*	-1
Cc1ccccc1N=Nc1c(N)n[nH]c1N	7	-2	-1	93*
CC(=O)N1CCN(S(=O)(=O)c2ccc(C)cc2)C1C(C)C (stereo unspecified)	11	56	0	6
C=CCc1c(C)nc(SCc2nc3ccccc3c(=O)[nH]2)[nH]c1=O	25	5	-1	7
CCN(CCCNC(=O)C1CCC(=O)N1Cc1ccc(F)cc1)c1cccc(C)c1 (stereo unspecified)	17	9	-1	99*
C=CCNC(=O)c1cc(-c2ccncc2)nc2c(C)cc(C)cc12	20	2	0	-4
CCOC(=O)N1CCC(NC(=O)CS(=O)(=O)Cc2nc(-c3cccc(OC)c3)oc2C)CC1	17	4	0	99*
O=C(O)CCCCCn1c(SCc2cc(=O)n3cc(Cl)ccc3n2)nc2ccsc2c1=O	24	-3	-4	1
Nc1ccc2c(c1)C(=O)N(CC1CCCO1)C2=O (stereo unspecified)	8	39	0	-2
O=C(C1CCN(S(=O)(=O)c2cccc3cccnc23)CC1)N1CCN(C2CCCC2)CC1	17	6	.	82*
COc1cccc(CNC(=O)C2CCN(c3nnc(N4CCCC4=O)s3)CC2)c1	27	7	0	-13
C=CCn1c(-c2ccc(N)cc2)nc2ccccc21	22	265	.	95*
COc1cc(C=NNC(=O)c2ccccc2-n2cccc2)ccc1O	.	-2	.	99*
O=C(Cn1ncc2c([nH]c3ccccc32)c1=O)NCC1CCN(Cc2ccccc2F)CC1	33	0	0	0
COc1cc2ccccc2cc1C(=O)NNC(=O)c1ccccc1O	13	6	12*	7
CCOC(=O)/C(C)=N/Nc1nc(-c2ccc(NC(C)=O)cc2)cs1	13	25	0	99*
SMILES	AI-2 QS modul	SUMO Mot1 rescue	HIF activator	ALR H2O2 inh
CCNC(=O)CN(c1ccc(Oc2ccccc2)cc1)S(=O)(=O)c1ccccc1	7	-4	0	-7
COc1ccc(Nc2n[nH]c(N)c2C(N)=O)cc1	24	-19	0	99*
COc1ccc(Br)c(C(=O)NCC2CCCCC2)c1	.	23	0	-2
Cc1cc(C)c(S(=O)(=O)Nc2ccc(O)cc2)c(C)c1	13	-12	-1	99*
CC(OC(=O)COc1ccc(C#N)cc1)C(=O)Nc1ccc(Cl)cn1 (stereo unspecified)	-11	-11	0	1
CCOn1c(=O)c(-c2cc3ccccc3o2)[n+]([O-])c2ccccc21	-7	-17	0	93*
Cc1ccc(NC2CCCN(C(=O)Cc3nonc3C)C2)cc1C (stereo unspecified)	25	-5	0	99*

Source: PubChem (Broad Institute)
